The values below come from PubChem BioAssay AID1578 (Sanford-Burnham Center for Chemical Genomics, 2009).

The campaign covered roughly 290,000 compounds. About 3,000 (1%) were called active. This excerpt belongs to a sample that is enriched for actives. A number with no mark means an inactive call. No stated cut-off is given here; in the data, active means inhibition mostly above about 36% (no sharp cut-off); inactive means mostly below about 34%.

The inhibition is the drop in the measured response relative to a control, in per cent.

The experiment in a line: inhibition of NOD1-driven NF-kB reporter – cell-based, luminescence, uHTS, primary screen (AID 1578).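 Further: HEK-293T reporter cells stimulated with the NOD1 agonist gamma-tri-DAP.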 The conditions noted are these: NOD1-driven NF-kB luciferase reporter cells, at 4 µM, active compounds read high.
In the case of `Cc1cc(C)c(S(C)(=O)=O)c(S(=O)(=O)c2ccc(Cl)cc2)n1`, the inhibition is -33.9%. Under `Cc1ccc(C)c(NS(=O)(=O)c2csc(C(N)=O)c2)c1` stands -9.7%; under `O=S(=O)(/N=C(/Nc1cc(N2CCOCC2)ncn1)c1ccccc1)c1ccccc1`, 0.2%. As for `CS(=O)(=O)N(CCC#N)Cc1ccc(/C=C2\C(=O)Nc3ccccc32)o1`, the figure is 57.1% (active); as for `O/N=C\c1ccccc1Oc1ccc(F)cc1`, 8%.

In the case of `CN(C)CCN(C(=O)c1ccc(N2C(=O)CCC2=O)cc1)c1nc2cc3c(cc2s1)OCO3`, the inhibition was -20.4%. As for `O=C(CCCc1ccccc1)c1ccc2c(c1)OCCO2`, the figure is 54.9% (active); as for `CCOC(=O)CN(c1ccccc1C)S(=O)(=O)c1ccc(Cl)cc1`, 21.3%; as for `Cc1cc2oc(=O)sc2cc1NS(=O)(=O)c1cccc2cccnc12`, -17.4%. As to `c1ccc(-c2noc(-c3ccc4c(c3)OCO4)n2)nc1`, the inhibition is 64.7% (active). Consider `Cc1ccc(S(=O)(=O)CC(=O)c2ccccc2)cc1`, for which the inhibition was -10%. As for `Cc1cccc(C(=O)Nc2sc3c(c2C(=O)O)CCC3)c1`, the figure is -0.7%; as for `O=C(CSc1nnc(-c2cccnc2)n1Cc1ccccc1)NCc1ccco1`, 8.8%.

`O=C(CCl)Nc1cc2[nH]c(=O)[nH]c2cc1Br`: the inhibition is 72.1% (active). With `O=C(COn1nnc2ccc(C(F)(F)F)cc21)Nc1c(Cl)cccc1Cl`, the inhibition is -17.9%. Under `CCOC(=O)c1c(NC(=O)c2cccc(N3C(=O)CCC3=O)c2)sc2c1CCN(CC)C2` stands -16.7%; under `Cc1ccc(S[C@@H](CCN2CC[C@H](O)CCC2=O)c2ccccc2)cc1`, -12.3%. Under `O=C(CCC(=O)Nc1ccccc1Cl)NNC(=S)Nc1ccccc1C(F)(F)F` stands -30.7%; under `CCOC(=O)c1c(C)[n+]([O-])c2ccc3c(non3O)c12`, -24.8%; under `COc1ccccc1N=c1oc2c(OC)cccc2cc1C(=O)NCc1ccco1`, -182%. `CN1CCN(C(=S)Nc2ccc(Oc3ccccc3)cc2)CC1`: the inhibition is 6.6%. Under `O=C(c1cccc2c1-c1ccccc1/C2=N/O)N1CCCCC1` stands 66.9% (active). Under `CN(C)S(=O)(=O)c1cccc(C(=O)Nc2ccccc2N2CCCCC2)c1` stands -14.5%. As for `Cn1c(CNC(=O)CCNC(=O)c2cccc(F)c2)cc(=O)n(C)c1=O`, the figure is -2.9%; as for `N/C(=N\O)c1cccc(CS(=O)(=O)c2ccccn2)c1`, -7.5%.

For the molecule `COc1ccc(/C=N/NC(=O)CSc2ccccc2)cc1OC`, the inhibition was -7.9%. Under `Cc1ccc(C(=O)CSc2nnc(-c3ccccc3N)n2C)cc1C` stands -30.8%; under `O=C(NNC(=O)c1ccccc1OCc1ccccc1Cl)c1csc(N2CCOCC2)n1`, 96.3% (active); under `CCN(CC)c1nc2c(c(=O)[nH]c(=O)n2C)n1CCCc1ccccc1`, -13.8%. As for `Cc1ccnc(NC(=O)c2cc(-n3cnnc3)ccc2Cl)c1`, the figure is -27%; as for `CC1=CC(C)(C)N2C(=O)C3(C(C#N)=C(N)OC4=C3C(=O)CC(C)(C)C4)c3cc(C)cc1c32` (configuration not stated), 13.2%; as for `Cc1sc2ncn(CC(=O)NCCCC(=O)N3CCCCC3)c(=O)c2c1C`, 12.4%. Under `O=C(O)CSc1cc(NS(=O)(=O)c2ccc(Br)cc2)c2ccccc2c1O` stands 5.8%. For the molecule `S=C(Nc1ccc(Nc2ccccc2)cc1)Nc1ccccn1`, the inhibition is 74.1% (active). Under `Cc1ccc(-n2c3c(c(=O)[nH]c2=O)C(NS(=O)(=O)c2ccc(Cl)cc2)(C(F)(F)F)C(=O)N3)cc1` (configuration not stated) stands -31.8%; under `Cc1ccc(OCCCC(=O)NCc2ccco2)c(C)c1`, -28.1%; under `FCCCOc1ccc(-c2ccnc(-c3ccccc3)n2)cc1`, -45.6%. As for `O=C(Nc1ccccc1)c1nnsc1S(=O)(=O)c1ccc(Cl)cc1`, the figure is 67.9%.

On to `CCOC(=O)C1=C(C)n2c(s/c(=C/c3cccc([N+](=O)[O-])c3)c2=O)=NC1c1ccc(O)c(OC)c1` (configuration not stated), for which the inhibition is 95.3% (active). As for `CCCCN(C)CCNC(=O)c1cc2c(=O)[nH]c3ccccc3c2n1C`, the inhibition is -7.1%.

Regarding `CN(C)c1ccc(/C=N/Nc2cccc(C(=O)O)c2)cc1`, the inhibition was 72.1% (active). Under `O=c1c2nnn(-c3cccc(F)c3)c2ncn1Cc1ccccn1` stands -4.3%; under `COc1ccc(/C=N/Nc2snc(SC)c2C#N)cc1OC`, -0.1%; under `O=C(NC(N1CCOCC1)C(Cl)(Cl)Cl)c1ccc(F)cc1` (configuration not stated), -23.2%. Under `COc1ccc(C(=O)Nc2ccc(CN3CCCCC3)cc2)cc1` stands -37.1%; under `O=C(Nc1ccc(F)cc1F)c1ccc2ncsc2c1`, -38%; under `Cc1ccc(C2(C)NC(=O)N(CC(=O)Nc3cc(S(=O)(=O)N(C)C)ccc3C)C2=O)cc1` (configuration not stated), -19.4%. For the molecule `c1ccc(COc2cccc(CNCc3cccs3)c2)cc1`, the inhibition is -31.8%. As for `O=C1CCCCN1CCC(=O)N1CCCC(N2CCN(c3ccccc3)CC2)C1` (configuration not stated), the figure is -1%; as for `Cc1ccc(N2C(=O)C3C(c4ccccc4)N4CCCN4C3(C)C2=O)cc1` (configuration not stated), -27.5%; as for `CCOC(=O)c1cnn(-c2ccccc2)c1-n1cccc1C(=O)C(=O)N(CC)CC`, 42.8% (active). `CCOC(=O)C1CCCN(C(=O)CCNS(=O)(=O)c2cc(Br)cnc2N)C1` (configuration not stated): the inhibition was -11.8%.

With `CCN1CCN(CC(=O)Nc2ccc(C)cc2C)C(=O)C1=O`, the inhibition is 29.5%.

As for `O=C(Nc1ccc(S(=O)(=O)N2CCCC2)cc1)c1cc(=O)c2ccccc2o1`, the inhibition was -3.6%. Under `Cc1nn(C)c(Nc2ccc(Br)cc2)c1Br` stands 44.9% (active); under `Cc1ccc(NC(=O)C2CCC(CNC(=O)[C@@H]3Cc4ccccc4CN3)CC2)cc1` (some centres not stated), -2.3%. For `Cc1ccc(C(=O)c2ccc(O)cc2)cc1C`, the inhibition was -29.5%. For the molecule `COc1ccc(NC(=O)C(Cl)=C(Cl)Cl)cn1`, the inhibition was 30.7%.

Regarding `Cc1nc(SCCOc2ccc(F)cc2)c2ccccc2n1`, the inhibition was -33.3%. For `COc1ccc(C2c3c(-c4ccccc4O)n[nH]c3C(=O)N2Cc2ccco2)cc1` (configuration not stated), the inhibition was -5.9%. Under `CCOC(=O)c1cnn(-c2nc(SC)nc3sc4c(c23)CCCC4)c1N` stands -0.3%; under `CN(C)c1ccc(/C=C/c2ccc3ccccc3[n+]2C)cc1`, 43.8%; under `COc1cc(/C=N/n2nnnc2Nc2ccccc2)cc(OC)c1OC`, -36.9%. Under `c1ccc(Nc2ccnc(Nc3ccccc3)n2)cc1` stands 8.8%; under `O=C(CCn1c2c(c3ccccc31)CCCC2)NNC(=O)c1ccc([N+](=O)[O-])cc1`, -4.7%; under `O=C(Cc1sc(-c2ccccc2Cl)nc1-c1ccccc1)Nc1ccccc1`, -49.4%.

Take `COc1ccc(C(=O)C2CCCN(Cc3ccc4nonc4c3)C2)cc1OC` (configuration not stated): the inhibition is -4.5%.
